SW480 rereplic: induces DNA re-replication in SW480 colon adenocarcinoma cells; 1.8% of 340,000 active; SW480 DNA re-replication, Hoechst DNA content imaging, 48 h; Potency, µM (series often up to 46.1 µM), without a hit: at the highest dose re-replication activation, usual class: activators; note: potency is the fitted concentration of half-maximal effect; % of control where 0% means no effect; nearly all actives have a fitted effect of over 55% in size
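250 cells/well; 23 nL cpd via pin tool; 48 hr, 37 C, 5% CO2; Hoechst 40 min; imager read of total nuclear intensity, ex 405/em 500-530 nm.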
MCF10A rereplic: DNA re-replication induction in MCF 10a cells | MCF 10A DNA re-replication, Hoechst nuclear intensity, 48 h | 2.9% of 350,000 active | Potency, µM (doses to about 46.1 µM), inactives show top-dose activity, positive = re-replication, usual class: activators | AID 624296; note: potency is the fitted concentration of half-maximal effect; % of control where 0% means no effect; nearly all actives have a fitted effect of over 50% in size
KCNH2 3.1 block: inhibitors of human KCNH2 3.1 potassium channel isoform; U2OS KCNH2 3.1, thallium flux FluxOr; active compounds read low; 0.95% of 340,000 active; AID 720553; activity change, % (tested at about 1.8 µM);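 active = maximum activity change below -70%; inconclusive = maximum activity change from -70% to -50%; inactive = maximum activity change above -50%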;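 note: thallium influx rate constant from kinetic fluorescence after stimulation buffer; % is set by controls: 0 for no effect and ±100 for the full control effect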
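Normalized rate constant (relative to positive and negative DMSO controls) derived from a 2 min kinetic fluorescence read after stimulation; U2OS cells expressing the 3.1 isoform via virus at 1.77 x 10^8 /mL.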
KB-V1 MDR tox: kills drug-selected multidrug resistant KB-V1 cells; Potency, µM (top dose mostly 46.1 µM), most hits filed as cytotoxic; AID 1347076; 3.4% of 400,000 active; KB-V1 MDR cells viability, CellTiter-Glo, 72 h; note: potency is the fitted concentration of half-maximal effect; % is set by controls: 0 for no effect and ±100 for the full control effect; nearly all actives have a fitted effect of over 60% in size
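KB-V1 cells (P-gp-expressing MDR subline of KB-3-1) in phenol-red-free DMEM with 10% FBS were exposed to library compounds over a concentration series for 72 h at 37 degrees C. Viability read by CellTiter-Glo luminescence; concentration-effect curves fitted after normalization.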
KB-3-1 tox: KB-3-1 parental cell cytotoxicity; KB-3-1 viability, CellTiter-Glo ATP luminescence, 72 h; Potency, µM (doses to about 46.1 µM), usual class: cytotoxic; 1.4% of 400,000 active; AID 1347075; note: potency is the fitted concentration of half-maximal effect; % is set by controls: 0 for no effect and ±100 for the full control effect; nearly all actives have a fitted effect of over 60% in size
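KB-3-1 parental drug-naive adenocarcinoma cells in DMEM/10% FBS, incubated 72 h at 37 C with pin-transferred compounds across a concentration series. Viability by CellTiter-Glo luminescence; concentration-response curves fitted after normalization.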
KCNH2 WT inh: inhibitors of human wildtype KCNH2 potassium channel. U2OS, BacMam KCNH2, thallium flux FluxOr; active compounds read low. Q12809. activity change, % at 1.84 µM. 0.37% of 340,000 active;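 active = maximum activity change below -70%; inconclusive = maximum activity change between -70% and -50%; inactive = maximum activity change above -50%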; note: % is set by controls: 0 for no effect and ±100 for the full control effect
Target sequence (Q12809 whole entry, looked up): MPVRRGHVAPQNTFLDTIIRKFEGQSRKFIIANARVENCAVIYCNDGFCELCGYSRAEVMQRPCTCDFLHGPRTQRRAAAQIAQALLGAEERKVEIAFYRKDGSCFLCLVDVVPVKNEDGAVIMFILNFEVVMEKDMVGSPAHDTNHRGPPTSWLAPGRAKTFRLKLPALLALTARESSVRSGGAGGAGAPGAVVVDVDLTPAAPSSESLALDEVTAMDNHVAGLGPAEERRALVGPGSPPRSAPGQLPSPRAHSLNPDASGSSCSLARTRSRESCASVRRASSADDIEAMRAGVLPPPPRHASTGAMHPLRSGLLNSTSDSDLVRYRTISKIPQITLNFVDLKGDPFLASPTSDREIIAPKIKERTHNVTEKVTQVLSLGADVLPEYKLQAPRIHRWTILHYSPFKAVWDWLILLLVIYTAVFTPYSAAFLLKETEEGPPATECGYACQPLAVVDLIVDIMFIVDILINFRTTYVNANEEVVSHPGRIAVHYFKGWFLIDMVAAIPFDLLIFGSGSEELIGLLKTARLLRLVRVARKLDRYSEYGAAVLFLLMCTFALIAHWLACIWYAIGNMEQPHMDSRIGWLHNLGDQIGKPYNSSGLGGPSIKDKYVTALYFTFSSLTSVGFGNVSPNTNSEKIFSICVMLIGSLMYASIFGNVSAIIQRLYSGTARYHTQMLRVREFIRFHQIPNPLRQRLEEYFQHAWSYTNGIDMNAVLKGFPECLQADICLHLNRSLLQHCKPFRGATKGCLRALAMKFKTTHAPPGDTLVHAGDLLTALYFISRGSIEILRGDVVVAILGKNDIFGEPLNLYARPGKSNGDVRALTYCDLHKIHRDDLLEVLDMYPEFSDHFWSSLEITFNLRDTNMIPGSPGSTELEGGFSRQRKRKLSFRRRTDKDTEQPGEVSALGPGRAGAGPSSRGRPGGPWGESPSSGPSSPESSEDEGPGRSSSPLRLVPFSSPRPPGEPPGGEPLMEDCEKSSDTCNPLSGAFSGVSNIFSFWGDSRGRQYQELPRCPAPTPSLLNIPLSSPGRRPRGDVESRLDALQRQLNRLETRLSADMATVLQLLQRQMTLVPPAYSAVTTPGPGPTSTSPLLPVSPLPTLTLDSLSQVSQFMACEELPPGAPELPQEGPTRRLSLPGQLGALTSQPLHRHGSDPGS
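U2OS cells were transduced with wild-type KCNH2 virus (2.03 x 10^8 / mL) for 4 h at room temperature, then cultured overnight at 37 C. Thallium flux was read with FluxOr dye. Rate constants were normalized to DMSO controls.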
* marks the source's active call; other numbers are inactive results; i = inactive; u = inconclusive; x = no result shown; [ ] = remark or other dose. A selection: hits, their analogues and other compounds. The true share with any hit is near 7.6%. Unless noted, calls come from the whole dose curve; as a rule, active = well fitted curve in the direction sought with a large enough effect; inconclusive = small, poorly fitted or top-dose-only effect, or another doubt; inactive = no such curve, though single readings can be large; an effect the other way counts as inactive or inconclusive.

SMILES	SW480 rereplic	MCF10A rereplic	KCNH2 3.1 block	KB-V1 MDR tox	KB-3-1 tox	KCNH2 WT inh
CC(=O)OCCCNc1cc(Sc2ccc(Cl)cc2)c2nonc2c1[N+](=O)[O-]	x	4.6µM*	-13	i	i	5
CCOC(=O)Cn1c(=NC(=O)c2cc(-c3cccs3)nc3ccccc23)sc2cc(S(N)(=O)=O)ccc21	u	8.2µM*	-25	i	i	3
CCOC(=O)c1cnc(Nc2nc3ccccc3o2)nc1CSC(=S)N(CC)CC	u	u	-15	u	1.3µM*	6
Cc1cccc(Nc2nc(NC(C)C)nc(Oc3ccc(=O)n(C)n3)n2)c1	-19%	-3%	-2	8.2µM*	i	7
CC(=O)Nc1ccc(Nc2ccc3cc(S(=O)(=O)N4CCCCC4)ccc3n2)cc1	x	x	x	u	i	x
CCC(=O)C1CCCN(C(=O)c2ccc3nc(-c4cccc(OC)c4)oc3c2)C1 (configuration not stated)	8%	u	18	i	i	-9
CCN(C1CCCCC1)S(=O)(=O)CCNC(=O)c1ccc(OC)cc1	x	x	19	u	i	12
COCCCNC(=O)C(=O)Nc1ccc2c(c1)N(S(=O)(=O)c1cccs1)CCC2	1µM*	1.3µM*	5	1µM*	1.2µM*	4
CNC(=O)c1cnn2c(C)cc(C)nc12	x	x	x	i	i	x
CCN(CC(=O)Nc1ccccc1OC)C(=O)C1CCCC1	2%	0%	5	13µM*	i	-14
NC(=O)C1CCN(CCS(=O)(=O)c2ccc(Cl)cc2)CC1	18µM*	u	4	i	i	-4
CCOC(=O)c1c(CSc2ccc(CC)cc2)oc2ccc(O)c(CN(C)C)c12	18µM*	u	u	u	u	39
CC(C)NC(=S)NN=C1CCC(c2ccccc2)CC1 (configuration not stated)	21µM*	-12%	11	i	i	3
COc1cccc(/C=C/C(=O)OCC(=O)NCCCc2ccccc2)c1OC	-23%	-7%	-2	i	i	-10
COC(=O)c1c(-c2cccs2)csc1NC(=O)c1cccc(Cl)c1	x	x	x	i	i	x
CC1CN(CCOCCSc2ccc(Cl)cc2)CC(C)O1 (configuration not stated)	-2%	3%	-2	u	i	2
CCCS(=O)(=O)N1CCC(C(=O)Oc2ccc(OC)cc2)CC1	1%	14%	-5	i	i	-2
CCCCNc1ccc2c3c(cccc13)C(=O)N(CCCC)C2=O	21µM*	7.3µM*	-42	u	i	-49
O=C(N/N=C/c1cccs1)C1COc2ccccc2O1 (configuration not stated)	-4%	-5%	8	u	i	23
Cc1cc(Br)cn2c(Cc3ccccc3)c(-c3ccc(C#N)cc3)nc12	x	x	x	i	i	x
CCOC(=O)c1c(Nc2ccc(C)cc2)nnc(-c2ccccc2)c1-c1ccccc1	x	x	x	23µM*	i	x
COc1ccc(N(Cc2ccccc2)S(=O)(=O)c2cccc(C(=O)Nc3ccccn3)c2)cc1	13%	u	2	3.7µM*	u	-17
Cc1c(C(=O)Nc2ccccc2-c2ccccc2)cccc1[N+](=O)[O-]	-12%	18%	x	15µM*	i	-19
Cc1ccc(/C(O)=C2\C(=O)C(=O)N(CC(C)O)C2c2ccc(N(C)C)cc2)cc1 (configuration not stated)	3%	4%	-5	i	i	-123*
CN1CCN(c2ccc([N+](=O)[O-])cc2C(=O)N2CCCCC2)CC1	1%	19%	24	i	i	32
SMILES	SW480 rereplic	MCF10A rereplic	KCNH2 3.1 block	KB-V1 MDR tox	KB-3-1 tox	KCNH2 WT inh
CCOc1cccc(CN2CCC(n3nccc3NC(=O)CCCc3ccccc3)CC2)c1	u	0%	-36	i	i	37
CN1CCCN(C(=O)Cc2c(Cl)cccc2Cl)c2nc3ccccc3nc21	16µM*	u	9	i	i	-2
COc1cccc(CNC(=O)N2CCc3c(sc4c3CCCC4)C2c2ccc(F)cc2)c1 (configuration not stated)	x	x	x	i	u	x
CC1CCCN(c2ccc([N+](=O)[O-])cc2C(=O)c2ccccc2)C1 (configuration not stated)	4.1µM*	u	-1	i	u	2
Clc1nc(NCc2cccs2)c2[nH]cnc2n1	x	x	x	i	i	x
O=[N+]([O-])c1ccc2nc(NN=Cc3ccc(O)cc3)sc2c1	21µM*	9.2µM*	-5	u	i	-2
CC(C)(C)c1ccccc1OCC(=O)Nc1ccccc1C(=O)NCc1cccnc1	10%	u	-4	18µM*	i	15
COc1ccc(OCCn2c(=N)n(CCO)c3ccccc32)cc1	-7%	2%	-11	i	i	1
CCN(CC)c1c([N+](=O)[O-])ncn1C	-4%	1%	33	i	i	23
CCN(CC)CCOc1ccc(Cc2ccccc2)cc1	-1%	24µM*	x	x	x	x
Cc1ccc(S(=O)(=O)N2CCC(c3nnc(-c4cccc(C)c4)o3)CC2)cc1	x	x	x	u	i	x
c1ccc(C2[C@H]3CN(Cc4cccnc4)[C@H](c4ccccc4)C34CC2(c2cccnc2)C4)cc1 (some centres not stated)	-12%[9.22 µM]	u	32	21µM*	u	-1
CC(=O)N1CCN(c2ccc(NC(=S)NC(=O)c3ccccc3)cc2)CC1	-74%	u	-11	3.7µM*	i	5
CCOC(=O)C1CCCN(CC(O)COCc2ccccc2OC)C1 (configuration not stated)	-21%	-21%	11	i	i	-3
CC(NC(=O)CSc1nc(-c2ccccc2F)nc2cc(=O)[nH]n12)c1nc2ccccc2n1C (configuration not stated)	x	x	x	u	i	x
CCn1c(COc2ccccc2C)nnc1SCC(=O)Nc1ccc2c(c1)OCCO2	-9%	u	4	4.6µM*	i	-1
COc1cc(C2NC(=O)NC(C)=C2C(=O)Nc2cc(C)cc(C)c2)ccc1O (configuration not stated)	x	x	x	i	i	x
Cc1ccc(S(=O)(=O)N2CCC[C@H]2C(=O)OCC(=O)N2CCc3ccccc32)cc1	-6%	1%	8	i	i	-2
Cc1ccc2nc(SCC(=O)Nc3cccc(S(=O)(=O)N(C)C)c3)[nH]c2c1	1%	u	-5	u	i	-2
CCOC(=O)C1(CCOc2ccccc2)CCN(Cc2cccc(F)c2)CC1	4%	u	u	i	i	-30
N#C/C(=C/c1ccc(Sc2nc3ccccc3[nH]2)o1)c1cccc(Br)c1	30%	u	-7	18µM*	u	-7
